Screen size: about 5,500 compounds; about 2,000 (36%) were called active. Inconclusive results (about 18%) are left out. No stated cut-off is given here; in the data, active means normalized growth mostly below about 0.91 (no sharp cut-off); inconclusive means no clear call, values can overlap the other calls; inactive means mostly above about 0.92. The list shows a part of the results.
Assay: chemical genetic growth profiling, strain panel (AID 1159580);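 further: tested at 20 µM; growth read once vehicle control cultures reached saturation at 30 °C; 1 = growth at the plate median or of vehicle wells; lower values mean less growth of the strain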
Settings: S. cerevisiae deletion strains, growth OD
[1] = locus YAL021C, strain ccr4, active compounds read low
[2] = locus YAL026C, strain drs2, active compounds read low
[3] = locus YAL030W, strain snc1, active compounds read low
[4] = locus YBL061C, strain skt5, active compounds read low
[5] = locus YBR009C, strain hhf1, active compounds read low
[6] = locus YBR023C, strain chs3, active compounds read low
[7] = locus YBR171W, strain sec66, active compounds read low
[8] = locus YBR231C, strain swc5, active compounds read low
[9] = locus YBR279W, strain paf1, active compounds read low
[10] = locus YCL011C, strain gbp2, active compounds read low
[11] = locus YCL016C, strain dcc1, active compounds read low
[12] = locus YCL061C, strain MRC1, active compounds read low
[13] = locus YCL069W, strain vba3, active compounds read low
[14] = locus YCR088W, strain abp1, active compounds read low
[15] = locus YDL005C, strain med2, active compounds read low
[16] = locus YDL040C, strain nat1, active compounds read low
[17] = locus YDR001C, strain nth1, active compounds read low
[18] = locus YDR069C, strain doa4, active compounds read low
[19] = locus YDR137W, strain rgp1, active compounds read low
[20] = locus YDR159W, strain sac3, active compounds read low
[21] = locus YDR297W, strain sur2, active compounds read low
[22] = locus YDR334W, strain swr1, active compounds read low
[23] = locus YDR335W, strain msn5, active compounds read low
[24] = locus YDR392W, strain spt3, active compounds read low
[25] = locus YEL003W, strain gim4, active compounds read low
[26] = locus YEL037C, strain rad23, active compounds read low
[27] = locus YEL061C, strain CIN8 (second series), active compounds read low
[28] = locus YER015W, strain faa2, active compounds read low
[29] = locus YER016W, strain bim1, active compounds read low
[30] = locus YER111C, strain swi4, active compounds read low
[31] = locus YER155C, strain BEM2 (second series), active compounds read low
[32] = locus YFR010W, strain ubp6, active compounds read low
[33] = locus YGL167C, strain pmr1, active compounds read low
[34] = locus YGL173C, strain kem1, active compounds read low
[35] = locus YGL227W, strain vid30, active compounds read low
[36] = locus YGL240W, strain doc1, active compounds read low
[37] = locus YGL253W, strain hxk2, active compounds read low
[38] = locus YHR013C, strain ard1, active compounds read low
[39] = locus YHR027C, strain rpn1, active compounds read low
[40] = locus YHR142W, strain chs7, active compounds read low
[41] = locus YJL092W, strain hpr5, active compounds read low
[42] = locus YJL095W, strain BCK1 (second series), active compounds read low
[43] = locus YJL115W, strain asf1, active compounds read low
[44] = locus YJL129C, strain trk1, active compounds read low
[45] = locus YJL154C, strain vps35, active compounds read low
[46] = locus YJL164C, strain tpk1, active compounds read low
[47] = locus YJL166W, strain qcr8, active compounds read low
[48] = locus YJL187C, strain SWE1, active compounds read low
[49] = locus YKL160W, strain elf1, active compounds read low
[50] = locus YKR026C, strain gcn3, active compounds read low
[51] = locus YKR091W, strain srl3, active compounds read low
[52] = locus YLL001W, strain dnm1, active compounds read low
[53] = locus YLL026W, active compounds read low
[54] = locus YLL041C, strain sdh2, active compounds read low
[55] = locus YLR027C, strain aat2, active compounds read low
[56] = locus YLR221C, strain rsa3, active compounds read low
[57] = locus YLR258W, strain gsy2, active compounds read low
[58] = locus YLR262C, strain YPT6 (second series), active compounds read low
[59] = locus YLR320W, strain mms22, active compounds read low
[60] = locus YLR342W, strain FKS1, active compounds read low
[61] = locus YLR357W, strain rsc2, active compounds read low
[62] = locus YLR370C, strain arc18, active compounds read low
[63] = locus YLR384C, strain iki3, active compounds read low
[64] = locus YML120C, strain ndi1, active compounds read low
[65] = locus YMR058W, strain fet3, active compounds read low
[66] = locus YMR125W, strain sto1, active compounds read low
[67] = locus YMR129W, active compounds read low
[68] = locus YMR205C, strain PFK2, active compounds read low
[69] = locus YMR231W, strain pep5, active compounds read low
[70] = locus YNL071W, strain lat1, active compounds read low
[71] = locus YNL209W, strain ssb2, active compounds read low
[72] = locus YNL248C, strain rpa49, active compounds read low
[73] = locus YNL322C, strain KRE1 (second series), active compounds read low
[74] = locus YNR049C, strain mso1, active compounds read low
[75] = locus YOR001W, strain rrp6, active compounds read low
[76] = locus YOR070C, strain gyp1, active compounds read low
[77] = locus YOR080W, strain dia2, active compounds read low
[78] = locus YOR083W, strain WHI5, active compounds read low
[79] = locus YOR106W, strain vam3, active compounds read low
[80] = locus YOR265W, strain rbl2, active compounds read low
[81] = locus YOR270C, strain vph1, active compounds read low
[82] = locus YOR290C, strain snf2, active compounds read low
[83] = locus YPL051W, strain arl3, active compounds read low
[84] = locus YPL078C, strain atp4, active compounds read low
[85] = locus YPL106C, strain sse1, active compounds read low
[86] = locus YPL240C, strain hsp82, active compounds read low

Measured: normalized growth

C[C@]12C=CC(=O)C=C1CCC1C2[C@@H](O)C[C@@]2(C)C1CC[C@]2(O)C(=O)COP(=O)(O)O (some centres not stated)
inactive: [1] 1.01 | [2] 1 | [3] 1 | [4] 0.995 | [5] 1 | [6] 0.998 | [7] 0.995 | [8] 1.01 | [9] 1.01 | [10] 1 | [11] 0.995 | [12] 0.995 | [13] 1.01 | [14] 1.01 | [15] 1 | [16] 0.997 | [17] 1 | [18] 0.998 | [19] 1.02 | [20] 0.98 | locus YDR195W, strain ref2 0.954 | [21] 1 | [22] 1.01 | [23] 0.998 | [24] 0.96 | [25] 1.01 | [26] 1.04 | [27] 0.999 | [28] 0.999 | [29] 0.99 | [30] 0.998 | [31] 1.01 | [32] 1.01 | [33] 1 | [34] 1 | [35] 0.996 | [36] 0.996 | [37] 0.995 | [38] 1 | [39] 1 | locus YHR030C, strain SLT2, active compounds read low 1.04 | locus YHR079C, strain IRE1, active compounds read low 1.02 | [40] 0.999 | [41] 0.993 | [42] 0.994 | locus YJL095W, strain BCK1, active compounds read low 0.977 | [43] 0.995 | [44] 1 | [45] 1.01 | [46] 0.995 | [47] 1.01 | [48] 1.01 | locus YJR066W, strain TOR1, active compounds read low 0.973 | [49] 1 | [50] 0.984 | [51] 1 | [52] 1 | [53] 0.992 | [54] 1 | [55] 1.01 | locus YLR113W, strain HOG1, active compounds read low 0.984 | [56] 1.01 | [57] 1 | [58] 1.01 | [59] 1 | [60] 0.989 | [61] 0.983 | [62] 1 | [63] 1 | [64] 1.01 | [65] 0.996 | [66] 0.98 | [67] 1.01 | [68] 0.992 | [69] 1 | [70] 1 | locus YNL183C, strain NPR1, active compounds read low 0.973 | [71] 1 | [72] 1.02 | [73] 1 | [74] 1.01 | [75] 1.01 | [76] 0.994 | [77] 0.998 | [78] 1.01 | [79] 1.01 | locus YOR231W, strain MKK1, active compounds read low 1.02 | [80] 0.995 | [81] 1.03 | [82] 1.02 | [83] 1.01 | [84] 1 | [85] 1.01 | [86] 0.996 | locus YPL256C, strain CLN2, active compounds read low 0.997

OC1CC2CCCC(C1)N2Cc1ccccc1 (configuration not stated)
inactive: [1] 1.01 | [2] 0.993 | [3] 1 | [4] 0.932 | [5] 0.989 | [6] 1 | [7] 0.987 | [8] 0.988 | [9] 1 | [10] 1.01 | [11] 0.998 | [12] 0.997 | [13] 1 | [14] 1 | [15] 0.992 | [16] 0.998 | [17] 1 | [18] 0.989 | [19] 0.974 | [20] 0.963 | locus YDR195W, strain ref2 0.913 | [21] 0.998 | [22] 1.01 | [23] 1 | [24] 0.901 | [25] 1 | [26] 1 | [27] 1 | [28] 1 | [29] 0.986 | [30] 0.982 | [31] 0.989 | [32] 1 | [33] 0.99 | [34] 0.997 | [35] 0.986 | [36] 0.977 | [37] 0.989 | [38] 0.953 | [39] 1 | [40] 1.01 | [41] 1.02 | [42] 1 | [43] 1 | [44] 0.993 | [45] 1 | [46] 1 | [47] 0.998 | [48] 1 | [49] 1 | [50] 1 | [51] 0.999 | [52] 0.986 | [53] 0.988 | [54] 1 | [55] 1 | [56] 1 | [57] 0.986 | [58] 0.956 | [59] 0.99 | [60] 0.995 | [61] 0.959 | [62] 1.01 | [63] 0.996 | [64] 1.02 | [65] 1 | [66] 0.988 | [67] 0.994 | [68] 0.978 | [69] 1 | [70] 1.01 | [71] 1 | [72] 0.981 | [73] 1 | [74] 0.999 | [75] 1.01 | [76] 0.995 | [77] 0.998 | [78] 1.01 | [79] 1 | [80] 0.99 | [81] 0.99 | [82] 0.955 | [83] 1 | [84] 1 | [85] 0.98 | [86] 1
